Whole data set: some 33,000 sequences, median “E-score (-0.5 to 0.5)” near -0.04, cut for the highest 2% near 0.36. What follows is part of a selection rich in the highest values, with near analogues and random picks from the rest.
The sequences below were run against T1, Hmlalpha2 (UniProt P0CY09) (assay: PBM E-score (8-mer binding enrichment) (E-score (-0.5 to 0.5)); higher = stronger / more preferred TF binding). Settings: protein concentration: 200 nM; construct: GST-full length.
T1 sequence: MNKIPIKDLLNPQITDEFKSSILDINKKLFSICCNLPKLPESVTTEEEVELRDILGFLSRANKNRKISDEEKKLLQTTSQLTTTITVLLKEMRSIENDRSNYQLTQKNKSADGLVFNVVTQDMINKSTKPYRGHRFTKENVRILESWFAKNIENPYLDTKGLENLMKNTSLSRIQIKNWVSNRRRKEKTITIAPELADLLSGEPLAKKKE
Method: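 Universal 'all 10-mer' protein binding microarrays (Agilent AMADID 015681) probed with GST-tagged S. cerevisiae TFs (full-length or DBD) made by in vitro transcription/translation (PURExpress), about 100-200 nM. Bound TF was detected with fluorescent anti-GST. Each ungapped 8-mer (which stands for itself and its reverse complement) is scored by the PBM enrichment score (E-score), a modified Wilcoxon-Mann-Whitney statistic from -0.5 to +0.5, computed with the Universal PBM Analysis Suite. Scale: above 0.35 generally sequence-specific binding.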
CCACACCA was tested, and the “PBM E-score” value was 0.0331. With AGACATGC the “PBM E-score” value was 0.171. For CGTTGAAA, the “PBM E-score” value was 0.0902. For AATCATGG, the “PBM E-score” value was 0.0457. For AGTACATA, the “PBM E-score” value was 0.401. With ACTGTGTC the “PBM E-score” value was 0.174. In the case of TCAATACA, the “PBM E-score” value is reported as 0.372. AATAACAA was tested, and the “PBM E-score” value was 0.267. For AGTGTAAC, the “PBM E-score” value was 0.198. GCGATGAA was tested, and the “PBM E-score” value was 0.0458. In the case of CGCTCTGA, the “PBM E-score” value is reported as -0.135. For AGATGTAG, the “PBM E-score” value was 0.094. With AACGCAGG the “PBM E-score” value was 0.0539. With CGTTTACC the “PBM E-score” value was 0.0999. CTGTTAAG was tested, and the “PBM E-score” value was 0.255. In the case of CGTAATTC, the “PBM E-score” value is reported as 0.321. With AGTGCCAC the “PBM E-score” value was -0.215. With CTTTAAAC the “PBM E-score” value was 0.153. For CTGTACAG, the “PBM E-score” value was 0.0499. In the case of CCGTTCCG, the “PBM E-score” value is reported as -0.225. CACATAGA was tested, and the “PBM E-score” value was 0.0951. For CGTGTACA, the “PBM E-score” value was 0.467. In the case of GTAACATA, the “PBM E-score” value is reported as 0.355. For ACCGGTCT, the “PBM E-score” value was -0.25. GCCAAACA was tested, and the “PBM E-score” value was -0.107. With ACCCTGAT the “PBM E-score” value was -0.3. For CTCATGTA, the “PBM E-score” value was 0.454. CCAGGAGG was tested, and the “PBM E-score” value was -0.191. With TCTACAAA the “PBM E-score” value was 0.252. In the case of CCTGTGTC, the “PBM E-score” value is reported as 0.0583. With AGCTCCCA the “PBM E-score” value was -0.128. For CGTTAAAA, the “PBM E-score” value was 0.272. In the case of ATACCTGG, the “PBM E-score” value is reported as -0.252. For TCGCCTCA, the “PBM E-score” value was -0.118. With CGAATGCA the “PBM E-score” value was 0.145. For ACGTATTG, the “PBM E-score” value was 0.292. In the case of AGCTTGTA, the “PBM E-score” value is reported as 0.379. For CAGTGTTA, the “PBM E-score” value was 0.212. ATGTTATG was tested, and the “PBM E-score” value was 0.425. In the case of ATGCGAGG, the “PBM E-score” value is reported as -0.117. With CCCTAGAG the “PBM E-score” value was -0.232. CAATATAC was tested, and the “PBM E-score” value was 0.131. For AGAAAGCG, the “PBM E-score” value was -0.00586. With TACATAAA the “PBM E-score” value was 0.369. In the case of GTACATGA, the “PBM E-score” value is reported as 0.426. In the case of CCACAACA, the “PBM E-score” value is reported as 0.0233. For TACTTACA, the “PBM E-score” value was 0.379. For CACATGTA, the “PBM E-score” value was 0.416. With AGTACAGG the “PBM E-score” value was 0.134. AACTCTTG was tested, and the “PBM E-score” value was -0.084. CGCATGTA was tested, and the “PBM E-score” value was 0.422. ACTCGACA was tested, and the “PBM E-score” value was 0.203. TATACAAA was tested, and the “PBM E-score” value was 0.265. GCAAAACA was tested, and the “PBM E-score” value was 0.135. AGTATACA was tested, and the “PBM E-score” value was 0.322. With GTACACGA the “PBM E-score” value was 0.425. In the case of AATATTAG, the “PBM E-score” value is reported as 0.0923. For ATCAACAA, the “PBM E-score” value was 0.306. In the case of CCCACGAA, the “PBM E-score” value is reported as -0.102. In the case of AATGTAAG, the “PBM E-score” value is reported as 0.294. With CAATCGGC the “PBM E-score” value was -0.156. For ATTACAAT, the “PBM E-score” value was 0.385. For ACTACAGA, the “PBM E-score” value was 0.119. In the case of AGTTTGCG, the “PBM E-score” value is reported as -0.0236. For CCCATATC, the “PBM E-score” value was -0.145. For CGTTTGAC, the “PBM E-score” value was 0.0383. In the case of AGTACAAA, the “PBM E-score” value is reported as 0.161. AACTAGGG was tested, and the “PBM E-score” value was -0.094. With ATGTCATC the “PBM E-score” value was 0.0953. AGTATGTC was tested, and the “PBM E-score” value was 0.201. With ACCGTGAT the “PBM E-score” value was -0.0701. In the case of GTGCGTAA, the “PBM E-score” value is reported as 0.406. With AAGCGTGT the “PBM E-score” value was 0.371. AAGTAATA was tested, and the “PBM E-score” value was 0.24. In the case of GCGTACAC, the “PBM E-score” value is reported as 0.247. With CAATACAA the “PBM E-score” value was 0.256. CCGGCGGA was tested, and the “PBM E-score” value was -0.234. With AATTACCA the “PBM E-score” value was 0.273. For CGTCCATA, the “PBM E-score” value was 0.0125. CTTCGGCA was tested, and the “PBM E-score” value was -0.198. With GATTCCAA the “PBM E-score” value was -0.0677. In the case of GTATAAGA, the “PBM E-score” value is reported as 0.116. With ACTCTCCT the “PBM E-score” value was -0.223. For GGTATGCA, the “PBM E-score” value was -0.0286. For AATATTAC, the “PBM E-score” value was 0.381. CGGAGCTA was tested, and the “PBM E-score” value was -0.0643. With CATGTGAC the “PBM E-score” value was 0.19. With CGCCAGAG the “PBM E-score” value was -0.305. In the case of CGCTATAA, the “PBM E-score” value is reported as -0.00727. For ACACAACG, the “PBM E-score” value was 0.377. GTGTAGAA was tested, and the “PBM E-score” value was 0.445. With AAACACCA the “PBM E-score” value was -0.0494. In the case of ATCAACCC, the “PBM E-score” value is reported as 0.144. CACACACG was tested, and the “PBM E-score” value was 0.279. With ACTTGGAT the “PBM E-score” value was 0.0128. With ACACGGAA the “PBM E-score” value was 0.376. CTGTTATA was tested, and the “PBM E-score” value was 0.29. AAACACGC was tested, and the “PBM E-score” value was 0.426. For TAACATTA, the “PBM E-score” value was 0.331. GCGTAGAA was tested, and the “PBM E-score” value was 0.313. For AGCATGAA, the “PBM E-score” value was 0.0173. With CTACACTC the “PBM E-score” value was 0.145. ACGTACAT was tested, and the “PBM E-score” value was 0.381. TGTTACAA was tested, and the “PBM E-score” value was 0.31. CGTCCTTC was tested, and the “PBM E-score” value was -0.152. In the case of AACACACT, the “PBM E-score” value is reported as 0.313. CAGATCCA was tested, and the “PBM E-score” value was -0.0975. In the case of AGTACATG, the “PBM E-score” value is reported as 0.415. In the case of GTTCTGAA, the “PBM E-score” value is reported as 0.213. CAGACACA was tested, and the “PBM E-score” value was 0.035. In the case of CCGTAAAA, the “PBM E-score” value is reported as 0.12. In the case of CGTTAGGA, the “PBM E-score” value is reported as 0.0405. With GACATATA the “PBM E-score” value was 0.163. GCTTTACA was tested, and the “PBM E-score” value was 0.405. In the case of ATTAAGTC, the “PBM E-score” value is reported as 0.189. For GCCGTGTA, the “PBM E-score” value was 0.432. CCACGCTC was tested, and the “PBM E-score” value was -0.335. For GCACGCAC, the “PBM E-score” value was -0.213. For AACACTAT, the “PBM E-score” value was 0.231. In the case of CGTCCCCA, the “PBM E-score” value is reported as -0.224. In the case of CCGTGTAC, the “PBM E-score” value is reported as 0.422. In the case of CACTCGCA, the “PBM E-score” value is reported as 0.0187. ACGGCGAT was tested, and the “PBM E-score” value was -0.0673. With ATTACATC the “PBM E-score” value was 0.445. CGCATGGA was tested, and the “PBM E-score” value was -0.0665. AATCTACT was tested, and the “PBM E-score” value was 0.098. For CTAACAAG, the “PBM E-score” value was 0.175. For ACTATGTG, the “PBM E-score” value was 0.108. For GCAGTTGA, the “PBM E-score” value was -0.157. With GACACAGA the “PBM E-score” value was -0.00939. In the case of CCTGGGCG, the “PBM E-score” value is reported as -0.173. With AGCGTGTG the “PBM E-score” value was 0.249. CTGGGATC was tested, and the “PBM E-score” value was -0.141. In the case of CACACGTG, the “PBM E-score” value is reported as 0.289. In the case of AAACACGA, the “PBM E-score” value is reported as 0.383. AACATAGG was tested, and the “PBM E-score” value was 0.38. For CGGGTAAA, the “PBM E-score” value was 0.234. In the case of AATACAAG, the “PBM E-score” value is reported as 0.386. ATGTTTTC was tested, and the “PBM E-score” value was 0.421. In the case of AATACGCC, the “PBM E-score” value is reported as 0.0351. In the case of ACTGCAGG, the “PBM E-score” value is reported as -0.11. In the case of GTGTCTCA, the “PBM E-score” value is reported as -0.0554. In the case of AGGTAAGC, the “PBM E-score” value is reported as -0.198. With ACGTGTAT the “PBM E-score” value was 0.402. GCCGAGCC was tested, and the “PBM E-score” value was -0.127. With CACCTCAC the “PBM E-score” value was 0.0105. For AGGTATGG, the “PBM E-score” value was -0.317. In the case of CAGTACAG, the “PBM E-score” value is reported as 0.0351. For AAACATAT, the “PBM E-score” value was 0.311. In the case of CGAGCATA, the “PBM E-score” value is reported as -0.325. With CATGTCGG the “PBM E-score” value was 0.265. CGAAGAAG was tested, and the “PBM E-score” value was -0.0393. ATTACACC was tested, and the “PBM E-score” value was 0.382. With ATATGTGA the “PBM E-score” value was 0.234. With GATGGACA the “PBM E-score” value was -0.0833. With GAAGACAC the “PBM E-score” value was 0.0337. With GCGCATGA the “PBM E-score” value was -0.252. In the case of CCGTAATA, the “PBM E-score” value is reported as 0.159. With TAATGTGA the “PBM E-score” value was 0.19. In the case of GTCGCGTA, the “PBM E-score” value is reported as 0.414. With AAACATCA the “PBM E-score” value was 0.278. With CACGCGTA the “PBM E-score” value was 0.277. TCTTTGCA was tested, and the “PBM E-score” value was 0.0746. For ATAAACAC, the “PBM E-score” value was 0.365. In the case of GTTACGCA, the “PBM E-score” value is reported as 0.277. With GAATACAA the “PBM E-score” value was 0.352. In the case of GTACACAC, the “PBM E-score” value is reported as 0.357. For ACCGACTG, the “PBM E-score” value was -0.317. For GACACGGC, the “PBM E-score” value was 0.223. With ATTTGCGA the “PBM E-score” value was 0.0385. For CTGTAAGC, the “PBM E-score” value was -0.0257. In the case of AGCCACCG, the “PBM E-score” value is reported as -0.248. In the case of CATTACGA, the “PBM E-score” value is reported as 0.214.
